From PubChem BioAssay AID504441 (Broad Institute, 2011) come the findings set out here.

The whole screen tested about 310,000 compounds, of which about 1,300 (0.42%) were called active. For the sample, actives were picked, then their nearest neighbours and some compounds at random. Unmarked numbers belong to inactive results. Cut-off read from the data, not from the text of the source: active = inhibition above about 50%; inactive = the rest.

What is called inhibition is the relative decrease from the control value, in per cent.

The target of the experiment is Dual specificity tyrosine-phosphorylation-regulated kinase 1A (Rattus norvegicus) (UniProt Q63470). Kind of experiment: inhibition of Dyrk1A kinase activity – biochemical, single point, plate reader, primary screen (AID 504441).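 Note: plate controls were vehicle with enzyme for no effect and no enzyme for full effect.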 Conditions: ADP-Glo luminescence, NFATc1 peptide, at 12.5 µM, stronger effect = higher value. (In general: ADP-Glo first removes unused ATP, then detects ADP through luciferase.)
On to `Cc1cc(OCCCC(=O)Nc2cc(S(=O)(=O)N3CCOCC3)ccc2N2CCOCC2)ccc1Cl`, for which the inhibition was 1.11%.

For the compound `Oc1ccc(-c2[nH]ncc2-c2nc3ccccc3s2)c(O)c1`, the inhibition is 66.5% (active).

As for `Cc1ccc(S(=O)(=O)N2CCN(C(=O)COC(=O)/C=C/c3cccc(Cl)c3)CC2)c(C)c1`, the inhibition was 2.98%.

As for `CC(=O)Nc1cccc(-c2csc(Nc3cccc(C)n3)n2)c1`, the inhibition was 9.85%.

`O=C(NC(Nc1nc2ccc([N+](=O)[O-])cc2s1)(C(F)(F)F)C(F)(F)F)c1ccccc1`: the inhibition was 73.9% (active).

Take `CCN(CC)c1ccc(NC(=O)CCc2nnc3ccc(N4CCCCC4)nn23)c(C)c1`: the inhibition is 59.6% (active).

Take `CC(=NNC(=S)N1CCCCCC1)c1ccccn1`: the inhibition was 0.973%.

Regarding `Cc1noc(NS(=O)(=O)c2ccc(NC(=O)c3oc4ccc(F)cc4c3C)cc2)c1C`, the inhibition is 60% (active).

Take `O=C(C1CCN(S(=O)(=O)c2ccc(Br)s2)CC1)N1CCN(c2ccccc2)CC1`: the inhibition was 2.78%.

For `C#CCOCCOCCOCCNc1nc(N2CCN(C(=O)Cn3cc(CCO)nn3)CC2)nc(N2CCN(C(=O)Cn3cc(CCCN=C(N)N)nn3)CC2)n1`, the inhibition is 4.84%.

For the compound `CC(=O)OC1CCC2C3CCC4=C(CC(F)C(=O)C4)C3CCC12C` (configuration not stated), the inhibition was -2.02%.

`Cc1[nH]c2ccccc2c1CCN(Cc1cccs1)C(=S)NC(C)(C)C`: the inhibition is -4.25%.

With `COc1ccc(N=C2C=CC(=O)O2)cc1`, the inhibition was 7.98%.

Consider `COc1ccc2c(Cl)c(C(=O)NCc3ccco3)sc2c1`, for which the inhibition was 54.5% (active).

Take `Cc1ccnc(NS(=O)(=O)c2ccc(NC(=O)c3oc4ccccc4c3C)cc2)n1`: the inhibition is 28.5%.

On to `CCn1c(=O)c2cc(C(=O)Nc3cccc(C(C)=O)c3)sc2c2ccccc21`, for which the inhibition is -0.698%.

With `NN=C(NN=Cc1ccccc1)c1ccccc1`, the inhibition was -4.79%.

Take `COc1ccccc1N(CC(=O)Nc1c(C)n(C)n(-c2ccccc2)c1=O)S(=O)(=O)c1ccccc1`: the inhibition was 8.43%.

In the case of `O=C(Nc1c(Br)cc2c(c1Br)Cc1cc([N+](=O)[O-])ccc1-2)C(Cl)Cl`, the inhibition was -6.68%.

Consider `CCCCNC(=O)C(C)N(CCN(C)C)C(=O)CCCN1C(=O)NC(c2ccc(Cl)cc2)C(C(=O)OCc2ccccc2)=C1C` (configuration not stated), for which the inhibition is 5.26%.

For `CN1C(=O)/C(=C\c2ccc(-c3ccccc3)o2)SC1=S`, the inhibition was -4.31%.

Turning to `COc1cc(/C=C/c2ccc(/C=C/c3cc(OC)c(OC)c(OC)c3)cc2)cc(OC)c1OC`, the inhibition is -1.84%.

On to `O=C(Nc1ccccc1)Oc1cccc2cccnc12`, for which the inhibition is 7.72%.

As to `C=C(C)Cn1c(N2CCCC2)nc2c1c(=O)[nH]c(=O)n2C`, the inhibition is -3.28%.

On to `CC(C)OC(=O)c1ccc(NCc2cc(O)ccc2O)cc1Cl`, for which the inhibition was 0.287%.

For `CCCCN(C(=O)CSCc1ccc(C)cc1)c1c(N)n(Cc2ccccc2)c(=O)[nH]c1=O`, the inhibition is -1.45%.

Consider `COc1ccc(S(=O)(=O)N(C)C[C@@H]2Oc3ccc(NS(=O)(=O)c4cn(C)cn4)cc3C(=O)N([C@@H](C)CO)C[C@@H]2C)cc1`, for which the inhibition was 0.973%.

Turning to `COC(=O)C(C)Oc1ccc2c(c1)O/C(=C\c1cccc(Br)c1)C2=O` (configuration not stated), the inhibition is -2.95%.

Consider `CCOC(=O)[C@H]1[C@H]2COc3ccc(Br)cc3[C@@H]2N2C(=O)CN(C)C(=O)[C@@]12C`, for which the inhibition is -7.39%.

On to `CC(=O)Nc1cccc(-c2cnc3ccccc3n2)c1`, for which the inhibition is 50.4% (active).

Regarding `CC(C)Cn1cnc2c(SCc3ccc(Cl)cc3)nc(N)nc21`, the inhibition was 7.52%.

For the compound `COc1cccc2c(O)cc(=O)n(C)c12`, the inhibition is 26.6%.

Take `O=C(COC(=O)c1ccc(F)cc1)Nc1ccc2c(c1)OCO2`: the inhibition is -0.789%.

Consider `Cc1cc(C(=O)N/N=C/c2ccc(O)c([N+](=O)[O-])c2)c(C)n1-c1ccc(F)cc1`, for which the inhibition was -6.46%.

As for `COc1ccc(S(=O)(=O)N(C)C[C@H]2Oc3ccc(NS(=O)(=O)c4cccs4)cc3CC(=O)N([C@H](C)CO)C[C@H]2C)cc1`, the inhibition was 55.4% (active).

In the case of `CN(C(=O)c1cccc(NC(=O)Cc2ccc(NC(=O)C3CCCN(C(=O)C4CCCC4)C3)cc2)c1)C1CCC1` (configuration not stated), the inhibition was 2.93%.

In the case of `COc1ccc(C2NCCCC2c2ccccc2)cc1` (configuration not stated), the inhibition was -2.56%.

As to `O=C(NCCC1=CCCCC1)c1ccc(-n2cncn2)cc1`, the inhibition was 4.88%.

Regarding `O=C1CCN(Cc2ccccc2)CCN1[C@H](CSc1ccccc1)c1ccccc1`, the inhibition was 7.38%.

Turning to `COc1ccc(CNCCCn2cnc3c(OCc4ccccc4)ncnc32)cc1`, the inhibition is 6.66%.

As to `COc1cccc2cc(-c3cc(=O)oc4cc(C)c(O)cc34)oc12`, the inhibition is -4.38%.

Consider `CN1c2ccc(C=O)c3c(C=O)ccc(c23)N(C)C1(C)C`, for which the inhibition is 91.2% (active).

For the compound `CC(C)c1cc(N=O)cc(C(C)C)c1O`, the inhibition was 7.15%.

`COc1ccc(S(=O)(=O)N2CCc3ccccc32)cc1C(=O)Nc1cc(S(C)(=O)=O)ccc1Cl`: the inhibition is -1.51%.

For the compound `CN(C)C(=S)N=c1ssc(=S)n1Cc1ccco1`, the inhibition is 0.385%.

Take `CCN1C(=NCCc2cccnc2)N[C@@H](c2ccccc2)[C@H](C(=O)OC)[C@H]1C`: the inhibition is -12.5%.

As for `NC(=O)C1(N2CCCC2)CCN(Cc2ccccc2)CC1`, the inhibition was -3.22%.

In the case of `CCn1c(NC(=O)c2ccccc2)c(-c2cccs2)c(=O)c2ccccc21`, the inhibition was 65.9% (active).

With `N#CCc1c[nH]c2ccc([N+](=O)[O-])cc12`, the inhibition is 20%.

Turning to `Cc1ccc(S(=O)(=O)n2oc(=O)c(C3CCCCC3)c2N)cc1`, the inhibition is -0.128%.

For the compound `COc1ccc(-c2nc3cc(C)ccn3c2NC2CCCCC2)cc1SC1CCCCC1`, the inhibition was 1.83%.

In the case of `COc1cc(OC)cc(-c2cc3ccc(F)cc3cn2)c1`, the inhibition was 13.1%.

Regarding `Oc1ccc2nc(Cc3ccccc3)[nH]c2c1`, the inhibition was 10.9%.

With `Cc1ccccc1Nc1nc(-c2cccnc2)cs1`, the inhibition was 9.73%.

For `c1ccc(C(=NNc2nc3ccccc3s2)c2ccccn2)cc1`, the inhibition was 12.7%.

Take `COc1ccccc1C(=O)c1ccccc1C(=O)c1ccccc1`: the inhibition is 1.1%.

As for `Cc1noc(C)c1-c1ccc2ncnc(NC(C)c3ccco3)c2c1` (configuration not stated), the inhibition was 58% (active).
